Results taken from PubChem BioAssay AID1626 (SRMLSC, 2009).
The campaign covered roughly 220,000 compounds. About 2,000 (0.91%) were called active. Roughly 2% stayed inconclusive and do not appear here. A selection follows. Potency and affinity values are given separately. Unmarked numbers belong to inactive results. No stated cut-off is given here; in the data, inconclusive means inhibition above about 80% without an active follow-up result; inactive means below that; test concentration not stated here.

test: M. tuberculosis H37Rv growth inhibitors, H37Rv strain (AID 1626); details: active compounds read high, concentration not given here;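 further: bacteria incubated seven days before Alamar blue readout; 0% = bacteria only wells and 100% = bacteria with antibiotic wells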

In order of falling inhibition:
1. COc1ccc(C(CCN2CCCC2)c2c(OC)cc(OC)c3c(-c4ccccc4)cc(=O)oc23)cc1 (stereo not given)  64.5%
2. Cc1ccc(/C=C\c2nccc3c2[nH]c2ccccc23)cc1  42.1%
3. c1ccc(-c2nnc(CSc3nnc(-c4cccs4)o3)o2)cc1  39.4%
4. COC(=O)c1cc(Sc2c(Cl)cccc2Cl)ccn1  34%
5. O=C(COc1ccc(Cl)cc1)NCc1nnc2c3ccccc3c(-c3ccccc3)nn12  32.3%
6. CCc1nnc(NC(=O)c2cc(-c3ccccc3)nn2-c2ccccc2)s1  19.3%
7. CN1CCC(N(C)C(=O)c2cc(=O)c3ccccc3o2)CC1  18.1%
8. O=C(NCc1nnc2c3ccccc3c(-c3ccccc3)nn12)c1ccccc1Cl  17.6%
9. COc1cc(OC)c2c(-c3ccccc3)cc(=O)oc2c1C(CCN1CCN(c2ccccc2)CC1)c1ccc(N(C)C)cc1 (stereo not given)  13.6%
10. Clc1ccc(-c2nnc(CSc3nnc(-c4cccs4)o3)o2)cc1  12.5%
11. COc1cc(C(CCN2CCCCC2)c2c(OC)cc(OC)c3c(-c4ccccc4)cc(=O)oc23)cc(OC)c1OC (stereo not given)  10.2%
12. Cc1ccc(Nc2nc(CSc3n[nH]c(N)n3)cs2)cc1  9.31%
13. Fc1ccc(/C=C\c2nccc3c2[nH]c2ccccc23)cc1  8.94%
14. O=S(=O)(Nc1ccccc1)c1ccc(-c2csnn2)cc1  8.85%
15. CCC(C)NC(=O)c1c(N)n(/N=C/c2cccnc2)c2nc3ccccc3nc12 (stereo not given)  7.17%
16. O=C(Nc1ccccc1O)c1cc(S(=O)(=O)N2CCOCC2)ccc1Cl  6.89%
17. COc1ccc(C(CCN2CCN(c3ccccc3)CC2)c2c(OC)cc(OC)c3c(-c4ccccc4)cc(=O)oc23)cc1 (stereo not given)  6.72%
18. Cc1ccc(CSCc2ccc(C(=O)NCC3CCCO3)o2)cc1 (stereo not given)  6.03%
19. Cc1c(C(=O)O)cccc1N1C(=O)Nc2ccccc2N1O  5.34%
20. OC1CCN(c2cc(-c3ccccc3)nc3cc(-c4ccc(F)cc4)nn23)CC1  5.18%
21. CCN(CC)C(=O)CN(c1cc(Cl)ccc1OC)S(=O)(=O)c1ccc(C)c([N+](=O)[O-])c1  4.94%
22. S=C(NCc1ccco1)Nc1ccc(Br)cc1Cl  4.87%
23. CCOC(=O)c1ccc(NC(=S)N2CCN(c3ccc(N4CCOCC4)nn3)CC2)cc1  4.49%
24. NNc1nc(-c2ccccc2)cs1  4.39%
25. CCc1ccc(-c2nn(-c3cc(Cl)ccc3[N+](=O)[O-])c(=O)c3ccccc23)cc1  3.9%
26. COC(=O)c1cn(NC(=O)Cc2cccc(OC)c2)c(=O)c2ccccc12  3.66%
27. CCOC(=O)C(Cc1ccccc1)C(=O)Nc1ccc(NC(=O)C(Cc2ccccc2)C(=O)OCC)cc1 (stereo not given)  3.39%
28. COc1ccc(C(CC(=O)Nc2ccccc2OC)n2cccc2)cc1 (stereo not given)  3.19%
29. CC(OC(=O)CCC(=O)c1cccs1)C(=O)Nc1ccc(Cl)cn1 (stereo not given)  2.41%
30. c1ccc(-c2nc(CSc3nnc(-c4cccs4)o3)cs2)cc1  2.37%
31. Cc1noc(-c2ccccc2OC(=O)c2ccccc2)n1  1.9%
32. Fc1ccc(-c2cc3nc(-c4ccccc4)cc(N4CCOCC4)n3n2)cc1  1.89%
33. O=C(Nc1ccccc1)c1ccc(NCc2cccnc2)c(S(=O)(=O)N2CCOCC2)c1  1.54%
34. O=C(COC(=O)c1cc(S(=O)(=O)N2CCCC2)ccc1O)Nc1ccc(S(=O)(=O)N2CCOCC2)cc1  1.29%
35. CCn1c(=O)c(C(=O)NC(C)C)c(O)c2ccccc21  0.51%
36. Cc1sc2nc(CSc3ccccc3)nc(N3CCN(C)CC3)c2c1C  0.24%
37. O=C(CSc1ncccn1)N/N=C/c1ccc(OC2CSC2)cc1  0.1%
38. Cc1ccc(Nc2nnc(SCC(=O)Nc3ncc(S(=O)(=O)c4ccc([N+](=O)[O-])cc4)s3)s2)cc1  0%
39. Cc1nnc(SCC(=O)Nc2ncc(S(=O)(=O)c3ccc([N+](=O)[O-])cc3)s2)s1  -0.12%
40. COC(=O)c1ncccc1SC  -0.23%
41. CCn1nc(C(=O)NCCc2ccc(S(N)(=O)=O)cc2)c2ccccc2c1=O  -2.56%
42. CC(C)=C1SC(N2CCOCC2)=NC1=O  -2.58%
43. CC(C)C(NC(=O)c1ccccc1)C(=O)NC1=NCCS1 (stereo not given)  -2.59%
44. O=C(c1c[nH]cc1-c1ccccc1)c1cccc2ccccc12  -3.22%
45. O=C(Nc1nc2ccccc2s1)c1cc(-c2ccccc2)nn1-c1ccccc1  -3.23%
46. Cc1cc(C(=O)COc2ncnc3sccc23)c(C)n1C  -3.73%
47. CC1CCN(S(=O)(=O)N2CCC(C(=O)NCc3cccs3)CC2)CC1  -4.64%
48. CCOC(=O)c1sc2nc(CSc3ccccc3)nc(NCCN(C)C)c2c1C  -5.4%
49. COc1cc(-c2nc3n(n2)C(c2ccncc2)C(C(N)=O)=C(C)N3)cc(OC)c1OC (stereo not given)  -5.67%
50. CCOC(=O)C(Cc1ccccc1)C(=O)Nc1ccccc1C (stereo not given)  -5.73%
51. Cc1ccc(/C=N/NC(=O)Cn2nnc(N)n2)cc1  -5.78%
52. CC(C)CNC(=O)c1c(N)n(/N=C/c2ccccn2)c2nc3ccccc3nc12  -5.94%
53. CC(C)CCn1nnnc1C(C(C)C)N1CCC(C(N)=O)CC1 (stereo not given)  -6.25%
54. COc1cccc(C2=CC(c3cccc(OC)c3OC)n3nnnc3N2)c1 (stereo not given)  -6.61%
55. CCC(C)[C@H](NC(=O)NCCC1=CCCCC1)C(=O)OC (stereo not given in full)  -7.06%
56. CCOC(=O)N1CCN(C(=O)CN(c2ccc(OC)cc2)S(C)(=O)=O)CC1  -8.65%
57. O=c1cc(-c2ccccc2)c2ccccc2[nH]1  -8.75%
58. O=C(O)C(Oc1ccc2c3c(c(=O)oc2c1)CCC3)c1ccccc1 (stereo not given)  -10.3%
59. CC(/C=C/c1ccco1)=N\NC(=O)c1cc(C)[nH]n1  -12%
60. COc1ccc(OCC(O)CNC(=O)Nc2cc(C)cc(C)c2)cc1 (stereo not given)  -16.7%
